Screens deposited in PubChem BioAssay by several laboratories.
Only a selection was taken, and hits are over-represented in it overall.
ALR inh: human ALR oxidase inhibition via reduced H2O2; inhibition, % (test concentration not listed); purified ALR, DTT oxidation, H2O2 HRP-luminol luminescence; AID 485317; actives 3.8% (n = 290,000);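 active means mean replicate inhibition above about 79%, with every replicate also reaching it, limit read from the data; inconclusive means only one of the two criteria met; inactive means mean below limit and not every replicate reaching it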
CendR NRP1 mod: alters CendR peptide binding to human NRP-1; O14786; FAM-RPARPAR peptide binding to NRP-1, fluorescence polarization; inhibition, % at 25 µM; actives 0.85% (n = 360,000);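 active means inhibition or corrected inhibition above about 18%, plus a signal ratio from 0.5 to 1.5, limit read from the data, passing the limit was not always enough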
PDI turbidity: inhibitors of human protein disulfide isomerase; P07237; actives 0.052% (n = 350,000); inhibition, % at 10 µM; PDI insulin aggregation turbidity, A650, 90 min;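 active means mean inhibition across replicates of 30% or more, whatever share of single replicates reach that level; inconclusive means mean inhibition below 30% while every single replicate reaches 30%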
Target sequence (P07237 whole entry, looked up): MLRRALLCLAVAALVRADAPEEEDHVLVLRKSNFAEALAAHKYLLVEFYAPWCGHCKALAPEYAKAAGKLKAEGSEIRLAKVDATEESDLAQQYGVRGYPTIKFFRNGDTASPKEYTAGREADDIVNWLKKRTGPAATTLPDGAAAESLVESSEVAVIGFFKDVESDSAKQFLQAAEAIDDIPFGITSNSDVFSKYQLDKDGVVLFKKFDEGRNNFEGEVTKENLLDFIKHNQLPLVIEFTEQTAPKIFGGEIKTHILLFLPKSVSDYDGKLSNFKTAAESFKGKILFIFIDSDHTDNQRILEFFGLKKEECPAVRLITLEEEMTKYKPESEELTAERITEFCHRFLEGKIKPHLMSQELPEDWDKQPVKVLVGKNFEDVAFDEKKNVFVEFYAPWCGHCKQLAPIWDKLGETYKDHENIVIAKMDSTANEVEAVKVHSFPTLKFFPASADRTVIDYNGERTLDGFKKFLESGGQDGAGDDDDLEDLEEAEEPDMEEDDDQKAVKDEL
ERp5 inh: ERp5 (human) disulfide isomerase inhibition; Q15084; ERp5 insulin aggregation, absorbance 650 nm, 90 min; inhibition, % at 9.99 µM; actives 0.05% (n = 350,000); AID 651711;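 active means mean replicate inhibition above about 25%, with every replicate also reaching it, limit read from the data, passing the limit was not always enough; inconclusive means only one of those two criteria met; inactive means neither criterion met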
PglD inh: blocks C. jejuni PglD acetyltransferase activity. actives 0.098% (n = 360,000). purified PglD enzyme, DTNB colorimetric CoA detection. inhibition, % at 12.5 µM; in the data active means inhibition above about 16%, passing the limit was not always enough; inconclusive means no clear call, values can overlap the other calls
ARNT-TACC3 inh: ARNT/TACC3 interaction disruption; Q9Y6A5; AlphaScreen His-ARNT PAS-B/GST-TACC3 binding, luminescence; TACC3 fragment carries E629A point mutation; inhibition, % at 9.99 µM; actives 0.66% (n = 390,000);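 active means mean inhibition of replicates at least 50% and at least half of replicates each reaching 50%; inconclusive means half or more replicates reach 50% but mean below 50%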;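 further: 0% = complete ARNT plus TACC3 wells and 100% = ARNT alone without TACC3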
An asterisk follows results filed as active; ? = inconclusive; . = not tested or not shown.

SMILES | ALR inh | CendR NRP1 mod | PDI turbidity | ERp5 inh | PglD inh | ARNT-TACC3 inh
O=C(CCN1CCOCC1)c1ccccc1 | 8 | -4 | -7 | 0 | . | 0
Cc1[nH]c2ccccc2c1Cc1n[nH]c(=S)o1 | 96* | -10 | 1 | -4 | -3 | -6
CCOC(=O)c1ccc2c(c1)n(CC)c(C)[n+]2CC | . | -3 | -1 | -4 | . | -6
C/C(=N\NC(=O)COc1ccccc1-c1ccccc1)c1ccccn1 | . | -2 | -3 | -7 | -1 | 8.8*
Cc1ccc(C(=O)N/C(=C\c2sccc2C)C(=O)NCc2ccco2)cc1 | 1 | 39* | -9 | . | -7 | 9
O=C(CCc1ccc(S(=O)(=O)N2CCOCC2)cc1)N/N=C/c1ccc(O)c(O)c1O | 99* | -5 | -1 | . | 0 | 11
CCOC(=O)N1CCN(C(=O)CS(=O)(=O)Cc2nc(-c3cccc(OC)c3)oc2C)CC1 | -2 | 10 | 11 | 3 | 2 | 1
Oc1ccc(N2CCN(C(c3cccnc3)c3nnnn3Cc3ccccc3)CC2)cc1 (stereo unspecified) | 99* | 4 | -4 | 1 | 2 | -2
CO[C@H]1CN(C)C(=O)c2ccc(NC(=O)Nc3ccc(Cl)cc3)cc2OC[C@H](C)N(C)C[C@@H]1C | . | . | . | 6 | . | .
C[C@H](CO)N1C[C@H](C)[C@@H](CN(C)C(=O)NC2CCCCC2)Oc2c(NC(=O)c3nc4ccccc4s3)cccc2C1=O | . | . | . | -3 | 4 | 3
CC(C)c1ccc(NC2CCCN(C(=O)CCN3CCCC3=O)C2)cc1 (stereo unspecified) | 78* | 14 | -4 | 3 | 1 | 2
COc1cccc(S(=O)(=O)N[C@H]2CC[C@H](CC(=O)NCc3ccc(Cl)cc3)O[C@@H]2CO)c1 | . | . | . | -3 | 2 | 3
C[C@@H]1CN([C@@H](C)CO)C(=O)c2cccc(NS(=O)(=O)c3ccccc3)c2O[C@@H]1CN(C)CC1CC1 | . | . | . | 2 | -3 | -7
O=C(Nc1ccc(O)cc1)c1ccc(C(=O)c2ccccc2)o1 | 97* | -3 | 12 | . | -3 | -3
COc1cccc(-c2ccc3c(c2)[C@@H]2[C@@H](CCN2S(=O)(=O)c2ccccc2F)[C@H](CO)N3C)c1 | . | . | . | . | 1 | 25
Cc1nn(C)c(C(=O)Nc2cccc(Nc3ccccc3)c2)c1[N+](=O)[O-] | 98* | 0 | -1 | 4 | -1 | 16
CC(=O)N1CCN(c2ccc(NCc3cccc(C)c3)cc2)CC1 | 99* | 10 | 4 | 4 | -6 | -3
NC(=S)N=Nc1ccc(NN=C(N)N)cc1 | 98* | 17 | 14 | 4 | 2 | 33
COc1ccc(N(C)S(=O)(=O)c2cccc(C(=O)Nc3nc(C)cs3)c2)cc1 | 97* | 2 | 6 | 5 | 2 | 2
CCCN(C)C[C@@H]1Oc2cc(-c3ccc(F)cc3)ccc2S(=O)(=O)N([C@@H](C)CO)C[C@@H]1C | . | . | . | 32* | -1 | 1
CN(Cc1ccccc1)c1nc2c(c(=O)[nH]c(=O)n2C)n1C | 3 | 4 | 5 | . | -4 | -12
Cc1c(NC(=O)CN2c3ccccc3CC2C)c(=O)n(-c2ccccc2)n1C (stereo unspecified) | 97* | 2 | 4 | 0 | . | -7
CCCn1ncc(OC)c(Cl)c1=O | -20 | 22* | -82 | . | . | -1
CCn1c(=O)c2cc(C(=O)NCCN3CCOCC3)sc2c2ccccc21 | 94* | -1 | . | -4 | -5 | -1
CCOc1ccccc1NC(=O)CSc1ccc2nnc(-c3cccnc3)n2n1 | 4 | 7 | 7 | -5 | . | 33
SMILES | ALR inh | CendR NRP1 mod | PDI turbidity | ERp5 inh | PglD inh | ARNT-TACC3 inh
CCCN(C)C[C@@H]1Oc2ncc(C#Cc3ccccc3OC)cc2C(=O)N([C@H](C)CO)C[C@@H]1C | . | . | . | -6 | 0 | 9
CCc1ccc(OCC(=O)N/N=C\c2ccco2)c([N+](=O)[O-])c1 | 96* | -11 | -16 | -2 | -4 | -3
COc1ccc2c3c([nH]c2c1)[C@@H](CO)N(C(=O)NC(C)C)CC31CN(C(=O)c2cnccn2)C1 | . | . | . | 4 | . | .
CCCN1C[C@H](C)[C@@H](OC)CN(C)C(=O)c2cc(NC(=O)Nc3ccccc3F)ccc2OC[C@@H]1C | . | . | . | 2 | 0 | -2
C[C@@H]1CN([C@H](C)CO)C(=O)Cc2cc(NC(=O)CCC(F)(F)F)ccc2O[C@H]1CN(C)Cc1ccc(C(=O)O)cc1 | . | . | . | -4 | 3 | -4
Cc1cc(N/C=C\c2nnnn2-c2ccccc2)no1 | -5 | 8 | -2 | . | -4 | -2
COc1ccc2c3c([nH]c2c1)[C@@H](CO)N(C(=O)CN(C)C)CC31CN(C(=O)c2cccnc2)C1 | . | . | . | 7 | . | .
CC1CCC2C(C1)c1sc(=O)[nH]c1SC2(C)C (stereo unspecified) | 98* | 0 | -6 | . | 2 | 1
Cc1nc(C)c(-c2csc(N)n2)s1 | 91* | 1 | 1 | -2 | 5 | 2
CO[C@H]1CN(C)C(=O)c2cc(NS(C)(=O)=O)ccc2OC[C@@H](C)NC[C@@H]1C | . | . | . | -3 | . | .
Cc1ccc(SC(=O)c2c([N+](=O)[O-])c(C)nn2C)cc1 | . | 13 | 1 | -3 | 3 | -10
C[C@@H]1CN([C@H](C)CO)C(=O)c2cc(-c3ccccc3)cnc2O[C@@H]1CN(C)C(=O)Cc1ccccn1 | . | . | . | 3 | 3 | -1
O=C(NCc1ccc(F)cc1)[C@@H]1[C@@H](CO)[C@@H]2Cn3c(cccc3=O)[C@@H]2N1C(=O)C1CC1 | . | . | . | 4 | 2 | -14
COC(=O)c1ccc(C2C(C(=O)c3ccc(C)o3)=C(O)C(=O)N2c2cc(C)on2)cc1 (stereo unspecified) | 91* | 0 | 8 | -7 | 6 | 30
CCCNC(=O)[C@@H]1[C@@H](CO)[C@@H]2Cn3c(cccc3=O)[C@H]1N2Cc1cccc(Cl)c1 | . | . | . | -9 | 8 | -2
COc1cccc2cc(C(C)N(CCCN3CCOCC3)C(=S)Nc3cc(C)cc(C)c3)oc12 (stereo unspecified) | -2 | -4 | -4 | 2 | . | 5
C=CCn1c(C(c2ccccc2)c2ccccc2)n[nH]c1=S | . | 5 | -8 | . | 6 | 2
Cc1oc(C(=O)O)cc1CSCc1cc(C(=O)O)c(C)o1 | 99* | -42 | 3 | . | 6 | -5
CC(=O)NS(=O)(=O)c1ccc(NC(=O)c2cccc(S(=O)(=O)N3CCc4ccccc43)c2)cc1 | 97* | -4 | -2 | -1 | 3 | -3
CCCNC(=O)C[C@H]1CC[C@@H]2[C@@H](COc3ccc(NS(=O)(=O)c4ccccc4C)cc3C(=O)N2C)O1 | . | . | . | -4 | -1 | -2
Cc1cc(C)c(C#N)c(N2CCN(CCOc3ccc(Cl)cc3)CC2)n1 | -3 | 27* | -1 | 7 | . | 0
Cc1ccc(N2C(=O)CSCC2=O)cc1 | 3 | 2 | 1 | . | 0 | -5
CCOC(=O)C1(CCCc2ccccc2)CCN(C(=O)CN2CCOC2=O)CC1 | 0 | -2 | 1 | -1 | . | -4
CC(CCc1ccccc1)NC(=O)CN1CCOc2ccccc21 (stereo unspecified) | 98* | -17 | . | -2 | -4 | 0
